Data as given in PubChem BioAssay AID2544 (Sanford-Burnham Center for Chemical Genomics, 2010).
The whole screen tested about 330,000 compounds, of which about 390 (0.12%) were called active. This is one part of a sample in which actives are shown more often than they occur. Values without a mark were called inactive.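 How the source made its calls: active means inhibition reaching a set limit with compound at 10 µM in the primary screen (cut at about 35% in these data); inactive means the rest.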

target: Intestinal-type alkaline phosphatase (Homo sapiens) (UniProt P09923); assay: human IAP inhibitors, primary screen, biochemical, luminescence, uHTS (AID 2544); conditions: purified IAP, CDP-Star luminescence, 30 min; at 10 µM; stronger effect = higher value;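 further: plate controls were DMSO wells with enzyme for no effect and no-enzyme buffer wells for full effect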
Sequence (P09923 whole entry, looked up): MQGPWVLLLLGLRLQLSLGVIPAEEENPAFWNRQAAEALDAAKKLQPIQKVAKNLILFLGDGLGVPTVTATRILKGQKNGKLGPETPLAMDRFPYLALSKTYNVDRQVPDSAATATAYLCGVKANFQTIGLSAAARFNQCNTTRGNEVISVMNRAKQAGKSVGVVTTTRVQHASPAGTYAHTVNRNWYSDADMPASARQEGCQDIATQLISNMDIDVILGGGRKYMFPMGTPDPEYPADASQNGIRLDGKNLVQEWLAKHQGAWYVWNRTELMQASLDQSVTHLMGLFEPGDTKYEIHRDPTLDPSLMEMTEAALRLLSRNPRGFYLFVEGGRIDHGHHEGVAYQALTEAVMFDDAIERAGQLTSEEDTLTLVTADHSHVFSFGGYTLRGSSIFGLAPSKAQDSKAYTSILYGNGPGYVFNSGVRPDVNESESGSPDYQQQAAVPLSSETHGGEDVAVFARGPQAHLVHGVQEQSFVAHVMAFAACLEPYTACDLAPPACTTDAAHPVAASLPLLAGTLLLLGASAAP

Row | SMILES | inhibition
1 | CCc1cc(CNC(=O)CC2C(=O)NCCN2CC2CCCCC2)on1 (stereo not given) | -7.8%
2 | CCN(CC(=O)NCc1ccc(Cl)cc1)C(=O)c1c(C)noc1C | -14.3%
3 | CC1CCCCC1NC(=O)c1cn(C)c2ccc(S(=O)(=O)N3CCOCC3)cc2c1=O (stereo not given) | -21.4%
4 | O=C(NCCCN1CCCCC1)C1CC(=O)N(CCc2ccccc2)C1 (stereo not given) | -4.4%
5 | CCS(=O)(=O)N1CCC(N2CCN(c3ccccc3)CC2)CC1 | 15%
6 | CCOC(=O)COc1cc(OCC(=O)OCC)c2c(=O)cc(-c3ccccc3)oc2c1 | -22.1%
7 | COCCNC(=O)/C(C#N)=C/c1cccc(OCc2ccccc2)c1 | 1.1%
8 | Cc1c(C(=O)OC(C)C)sc(NC(=O)c2cccnc2)c1C#N | -1.7%
9 | CN1/C(=c2/s/c(=C3/C(=O)N(c4ccccc4)NC3=Nc3ccccc3)n(C)c2=O)C(C)(C)c2ccccc21 | 35% (active)
10 | CCCCc1nc(NCCN)c(C#N)c2c1CSC(C)(C)C2 | 6.8%
11 | O=C1CN(C(=O)COC(=O)c2cnc(Cl)c(Cl)c2)c2ccccc2N1 | 6.4%
12 | CCOc1ccc(NC(=O)CN(C)C(=O)CCSc2ccc(F)cc2)cc1OCC | -1.7%
13 | CCOc1ccccc1NC(=S)N1CCN(c2cccc(C)c2C)CC1 | -5.2%
14 | O=C(CN1C(=O)NC(Cc2c[nH]c3ccccc23)C1=O)Nc1ccccc1C(F)(F)F (stereo not given) | -22.4%
15 | CS(=O)(=O)Nc1ccccc1C(=O)OCC(=O)NC1CC1 | -0.7%
16 | O=C(CCCl)Nc1ccc(S(=O)(=O)NCc2ccco2)cc1 | 7.1%
17 | COc1ccc(C2C(C#N)=C(N)N(c3ncn[nH]3)C3=C2C(=O)CCC3)cc1 (stereo not given) | 6.9%
18 | C=CCn1c(=S)sc2c(=O)[nH]c(C)nc21 | -10.3%
19 | COCCSc1nnc(NC(=O)CCS(=O)(=O)Cc2ccccc2)s1 | 35.1% (active)
20 | O=C(CNC(=O)c1n[nH]c2ccccc12)Nc1cc(Cl)ccc1Cl | -16.2%

Row | SMILES | inhibition
21 | CC(Oc1ccccc1)C(=O)NN1Cc2ccccc2C1=N (stereo not given) | -9.2%
22 | Cc1ccc(S(=O)(=O)Nc2ccc(F)c(S(=O)(=O)N3CCOCC3)c2)cc1 | -6.7%
23 | CC[C@]1(c2ccccc2OC)C(=O)N(C(=O)OC)N1C(=O)OC | 8.5%
24 | COc1ccccc1C1CCN(C(=S)Nc2ccc(Br)cc2)CC1 | 5.9%
25 | COC(=O)NNC(=O)C1CCC(C)CC1 (stereo not given) | -0.3%
26 | CC(C)(C)c1ccc(SCCc2ccncc2)cc1 | -36.5%
27 | COC(=O)[C@H](C(C)C)n1c(C)c(C(C)=O)c(C(C)=O)c1C | -6.9%
28 | Cc1cc(Cl)c2oc(C(=O)N3CCC(O)(c4ccccc4)CC3)c(C)c2c1 | -10.6%
29 | COCCNC(=O)/C(C#N)=C/c1nc(N(C)C)n(-c2ccc(F)cc2)c1Cl | 8.4%
30 | COc1ccc(Cl)cc1-n1c(=S)sc2c(=O)n(-c3ccc(F)cc3)c(SCC(=O)O)nc21 | 10.8%
31 | COC(=O)c1ccc(COC(=O)c2cnccn2)cc1 | 21.3%
32 | O=C(CCN1C(=O)c2ccccc2C1=O)NCCN1CCOCC1 | -14.9%
33 | COc1ccc(-c2nc3cc(C)ccn3c2NC2CCCCC2)cc1SC1CCCCC1 | 18.9%
34 | CN(C(=O)COc1nnc(-c2cccs2)c(-c2cccs2)n1)c1ccccc1 | -23.1%
35 | CC(=O)c1cccc(NC(=O)C2CCCN2S(=O)(=O)c2cccc3nsnc23)c1 (stereo not given) | 18.3%
36 | CCOC(=O)N1CCN(S(=O)(=O)c2cc3c(cc2C)NC(=O)CO3)CC1 | -3.7%
37 | COc1ccc(CNC(=O)/C(C#N)=C/c2cccc(OC)c2OC)cc1 | -1.8%
38 | CCNC(=S)N(CCc1c(C)[nH]c2ccc(C)cc12)Cc1ccco1 | 3.7%
39 | CCOC(=O)N1CCC(NC(=O)CN2C(=O)COc3ccc(C(C)(C)C)cc32)CC1 | -21.5%
40 | NC(=O)c1nsc(C(=O)N(CC(=O)NCc2ccc(F)cc2)Cc2ccco2)c1N | -10.8%

Row | SMILES | inhibition
41 | C[N+]1(CCNC(=O)/C=N/O)CCCCC1 | -34.9%
42 | CCn1nnnc1SCC(=O)c1ccc(C)cc1C | -4%
43 | O=C(/C=C/c1cccc(C(F)(F)F)c1)N1CCN(c2ccccn2)CC1 | -1.3%
44 | CC(C)(C)c1ccc(/C=C2\Oc3c(ccc(O)c3CN3CCN(CCO)CC3)C2=O)cc1 | 8.9%
45 | CC(=O)c1ccc(NC(=O)C2CCCN2S(=O)(=O)c2cccs2)cc1 (stereo not given) | 37.2% (active)
46 | Cc1cc(C)c2c(Cn3ccnc3)cc(=O)oc2c1 | -7%
47 | COc1c(O)cc2oc(-c3ccc(O)c(O)c3)cc(=O)c2c1O | 40.1% (active)
48 | CCCc1ccc(C(=O)[C@@H]2[C@@H](C(C)=O)N3c4ccc(F)cc4C=C[C@@H]3[C@@]23C(=O)Nc2ccccc23)cc1 | 0%
49 | CC(NCCc1ccc(S(N)(=O)=O)cc1)C(=O)NCc1ccccc1 (stereo not given) | 8.3%
50 | Cc1cc(C)c2c(n1)sc1c(=O)n(-c3ccccc3)c(=O)[nH]c12 | 5.6%
51 | Cc1ccc(N(CC(=O)NCC2CCCO2)C(=O)CNS(=O)(=O)c2ccc(Cl)cc2)cc1 (stereo not given) | 6.2%
52 | CCOC(=O)c1ccc(NC(=S)Nc2cc(C)cc(C)n2)cc1 | -2%
53 | Cc1ccc2c(c1)nnc1nnc(SCC(=O)O)n12 | 36.1% (active)
54 | Cc1ccc(C(C)(C)C)c(OCCCCN2CCCC2)c1 | 10.8%
55 | COc1cccc(CNC(=O)C2CC(=O)N(C3CCCCCCC3)C2)c1 (stereo not given) | -15%
56 | Cc1ccc(Cn2c(=N)c(S(=O)(=O)c3ccc(C)cc3)cc3c(=O)n4ccccc4nc32)cc1 | -7.4%
57 | COc1ccccc1C(=O)NCCC(=O)NN1C(=O)NC2(CCCCC2)C1=O | 14.4%
58 | O=C(NCc1ccc2c(c1)OCO2)C1CCCN(S(=O)(=O)c2cccs2)C1 (stereo not given) | 17.9%
59 | COc1ccc2c(c1OC)C(=O)N(c1ncn[nH]1)C2 | 39.6% (active)
60 | COC(=O)c1cc2c(ccn2C)n1C | 15.7%
